From PubChem BioAssay AID1420 (Emory University Molecular Libraries Screening Center, 2008)
Hit rate of the full screen: of about 1,100 compounds, about 65 (6%) were called active. Only a sample is shown. Results with a measured potency or affinity are listed apart. Unmarked numbers belong to inactive results. The rule behind the calls is not given here.

Target: Calpain-2 catalytic subunit (Sus scrofa) (UniProt P43367)
Assay: pig calpain II inhibitor potency, dose response, biochemical, fluorogenic peptide substrate (AID 1420)
Conditions: purified calpain II, 30 min; series mostly up to 50 µM; percent of control activity: at the top concentration

Sequence of Calpain-2 catalytic subunit (Sus scrofa) (P43367 whole entry, looked up): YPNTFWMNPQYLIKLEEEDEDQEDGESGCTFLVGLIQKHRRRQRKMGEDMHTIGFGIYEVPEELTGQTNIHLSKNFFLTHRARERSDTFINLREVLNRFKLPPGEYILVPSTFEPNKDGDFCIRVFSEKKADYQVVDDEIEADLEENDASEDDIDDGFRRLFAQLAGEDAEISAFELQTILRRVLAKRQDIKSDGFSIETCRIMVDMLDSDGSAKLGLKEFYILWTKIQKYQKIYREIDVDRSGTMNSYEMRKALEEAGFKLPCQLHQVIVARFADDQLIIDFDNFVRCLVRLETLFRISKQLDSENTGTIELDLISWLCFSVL

| SMILES | percent of control activity |
| --- | --- |
| O=C(NNC(=O)c1cc(OCC(F)(F)F)ccc1OCC(F)(F)F)c1cccc(C(F)(F)F)c1 | 119% |
| CN(C)c1cccc(C(=O)OCC(=O)Nc2ccccc2Cl)c1 | 126% |
| CCOC(=O)C(C)Oc1ccc(OCc2ccccc2)cc1 (stereo not drawn) | 106% |
